Experimental data from the supplement of paper PMC3334620.
The full ranking holds about 33,000 sequences; the median of “E-score (-0.5 to 0.5)” is about -0.056, and the highest 2% start at about 0.38. Many of the other results were omitted from the sample, so the highest values are more common in it than they were.

Molecular target: Stb4 (UniProt P50104)
Test: PBM E-score (8-mer binding enrichment) (E-score (-0.5 to 0.5)); higher = stronger / more preferred TF binding
Conditions: protein concentration: 200 nM; construct: GST-DNA-binding domain
Protocol: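 Universal 'all 10-mer' protein binding microarrays (Agilent AMADID 015681) probed with GST-tagged S. cerevisiae TFs (full-length or DBD) made by in vitro transcription/translation (PURExpress), about 100-200 nM. Bound TF was detected with fluorescent anti-GST. Each ungapped 8-mer (which stands for itself and its reverse complement) is scored by the PBM enrichment score (E-score), a modified Wilcoxon-Mann-Whitney statistic from -0.5 to +0.5, computed with the Universal PBM Analysis Suite. Scale: above 0.35 generally sequence-specific binding.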

UniProt P50104, sequence (P50104 whole entry): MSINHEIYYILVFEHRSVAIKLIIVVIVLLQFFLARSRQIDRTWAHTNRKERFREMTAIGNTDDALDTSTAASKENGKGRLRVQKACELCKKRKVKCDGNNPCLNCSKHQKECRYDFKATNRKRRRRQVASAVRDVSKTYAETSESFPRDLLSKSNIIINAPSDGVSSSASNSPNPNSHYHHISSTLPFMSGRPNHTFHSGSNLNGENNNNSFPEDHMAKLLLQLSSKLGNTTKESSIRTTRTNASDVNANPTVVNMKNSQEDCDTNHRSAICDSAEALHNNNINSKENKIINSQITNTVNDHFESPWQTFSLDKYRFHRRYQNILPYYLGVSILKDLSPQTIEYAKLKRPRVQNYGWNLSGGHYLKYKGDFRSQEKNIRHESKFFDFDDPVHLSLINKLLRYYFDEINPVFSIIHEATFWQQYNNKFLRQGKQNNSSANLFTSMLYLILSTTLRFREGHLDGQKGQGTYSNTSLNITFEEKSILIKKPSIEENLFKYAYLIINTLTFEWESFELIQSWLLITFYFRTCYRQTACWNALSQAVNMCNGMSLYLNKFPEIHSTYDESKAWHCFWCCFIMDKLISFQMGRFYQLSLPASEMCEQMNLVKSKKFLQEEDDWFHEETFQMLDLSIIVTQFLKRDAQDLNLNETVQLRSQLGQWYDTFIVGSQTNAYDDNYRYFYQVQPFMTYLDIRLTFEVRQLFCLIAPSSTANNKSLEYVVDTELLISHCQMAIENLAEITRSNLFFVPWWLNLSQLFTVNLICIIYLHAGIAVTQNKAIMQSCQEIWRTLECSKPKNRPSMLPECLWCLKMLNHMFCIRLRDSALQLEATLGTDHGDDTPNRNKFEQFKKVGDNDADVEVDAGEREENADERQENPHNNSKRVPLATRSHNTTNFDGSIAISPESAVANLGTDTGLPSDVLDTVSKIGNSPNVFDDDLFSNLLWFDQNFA

Row | Sequence | PBM E-score
1 | CCCTGTGC | -0.0934
2 | CAGGCTCG | 0.08
3 | CTCTGAAC | -0.174
4 | AGGATATC | 0.0132
5 | CAAGCGAA | -0.201
6 | AACAATGT | -0.0925
7 | AGCAACTC | -0.0301
8 | GATCCGAA | 0.482
9 | GAGAGACC | -0.122
10 | ATTAGAGG | 6e-05
11 | CCCGAGGG | 0.404
12 | ACTCTGAC | -0.0524
13 | GGACCCGA | 0.386
14 | AGCTTCGA | -0.189
15 | TCAGATAA | -0.0704
16 | AAAGCAAG | 0.149
17 | TATCAAGA | -0.216
18 | AACCGAGC | 0.418
19 | AGGATAGA | -0.107
20 | GGCATGCC | 0.156
21 | TCCGGACA | 0.322
22 | GTTTCCGA | 0.466
23 | CACTCGTC | 0.0228
24 | CATAGTGG | -0.102
25 | CCGAGACC | 0.431
26 | CAGGAATC | -0.0371

Row | Sequence | PBM E-score
27 | GTGAAGAA | -0.139
28 | CCGACCCC | 0.214
29 | GCCGAGAA | 0.406
30 | ACCAATGC | -0.00399
31 | ATCGGGCA | 0.125
32 | CCGGCAGA | 0.286
33 | AGTGCCGA | 0.423
34 | AGGATAAA | -0.0635
35 | TCCGGAGA | 0.335
36 | AATCCGGT | 0.246
37 | AACCGACA | 0.286
38 | GATCCAAC | 0.104
39 | ATGCCGAG | 0.423
40 | CGGAACAC | 0.367
41 | CCGGTAAA | 0.312
42 | CTATCGGA | 0.423
43 | TTGCGAAA | 0.116
44 | GACCTGTA | -0.0511
45 | CTGCTAGC | -0.23
46 | AGATCCGC | 0.291
47 | CACCTACG | 0.0326
48 | CCTATTGC | -0.0913
49 | ACCGCAGG | 0.0861
50 | ATTCAACC | 0.00448
51 | CCCACTCG | 0.0329
52 | GCCTCGTA | -0.0917

Row | Sequence | PBM E-score
53 | AGCCGAGC | 0.448
54 | CAATCGTC | -0.187
55 | CCGGCATC | 0.28
56 | GAAGAGGC | -0.016
57 | ACTCTCGG | 0.416
58 | ATTGTAGA | -0.132
59 | GCGGATAA | 0.403
60 | GGTCCCTA | -0.115
61 | GCCCGGAA | 0.423
62 | ATTCGGGC | 0.301
63 | AGCTTCCA | 0.0259
64 | GTAACGGA | 0.281
65 | AACCGGGG | 0.164
66 | CCGCTGAC | 0.0389
67 | ACGAGTAG | -0.11
68 | GACGGATA | 0.385
69 | ACCGAAGG | 0.243
70 | AGGATAAG | -0.0142
71 | ACCCGAAT | 0.425
72 | AATTTCCT | -0.0502
73 | CCGGATCA | 0.383
74 | ACAATCTG | -0.064
75 | CCACAGAA | -0.0915
76 | CTCCCCGA | 0.282
77 | GCTCCGAA | 0.4
78 | CTTGACGA | -0.0253

Row | Sequence | PBM E-score
79 | AGTTTGGG | -0.172
80 | CCGGGGAC | 0.157
81 | GCGAACAA | -0.0836
82 | AACGGAAG | 0.284
83 | CCTCCGAG | 0.4
84 | CCCGCATC | 0.101
85 | CCCTCGTA | -0.114
86 | CGCTCGTA | -0.176
87 | CATCCGCG | 0.285
88 | ATCCGAAA | 0.48
89 | CGATGGTC | -0.158
90 | CACCTGAG | -0.337
91 | GGTCGGCA | 0.353
92 | ATCGGAGC | 0.282
93 | CCGAGATA | 0.405
94 | GCGGATCA | 0.196
95 | CTAAATCC | 0.205
96 | GATCCGTA | 0.351
97 | GCACTTAC | 0.0807
98 | AGGTTCAT | -0.128
99 | GCGAGGCA | 0.0697
100 | ATTTTCCG | 0.424
101 | CCTCGGAA | 0.484
102 | ATTCCCGC | 0.295
103 | CGCGAGGC | 0.0155
104 | CTCGGAGC | 0.395

Row | Sequence | PBM E-score
105 | AGACCCGG | 0.305
106 | AGGAAACG | -0.164
107 | AATCGGCA | 0.32
108 | CACGGATG | 0.338
109 | AGATCTGG | -0.188
110 | ATCGGGTC | 0.325
111 | TCAGAAGA | -0.217
112 | CTCGAATA | 0.0163
113 | CCGAACTC | 0.374
114 | TATCCAAA | -0.184
115 | CACGGATA | 0.385
116 | GTCGGAGA | 0.294
117 | AACCGAGA | 0.407
118 | CTTCGAAA | -0.2
119 | CGTCTGCA | -0.122
120 | ATTTGGGG | -0.0633
121 | AGTTCCTG | -0.14
122 | AAAACTTT | 0.0161
123 | CTTTCCGA | 0.463
124 | ATCCGAAC | 0.475
125 | CTCGGGAC | 0.45
126 | CTGGCTGC | -0.108
127 | AGCTCGAC | -0.0952
128 | AATCCCGT | 0.303
129 | GTCAGCTA | -0.259
130 | CCGCCAAG | -0.059

Row | Sequence | PBM E-score
131 | AACATCCG | 0.45
132 | CGCTCCCA | -0.0934
133 | TCCGGGAA | 0.388
134 | AGTCCCGG | 0.304
135 | CCGAACCG | 0.447
136 | ACTCAGTG | -0.208
137 | AGTCGCAT | -0.137
138 | AACTTCGT | -0.177
139 | ACCGAGGC | 0.302
140 | GATCCGAC | 0.434
141 | GAGCCCCC | -0.168
142 | GACGCGAC | -0.068
143 | ATTGAGAA | -0.0694
144 | TGCGGAAA | 0.299
145 | GCCCGGGA | 0.308
146 | CGATCATC | 0.0839
147 | GCACGGCA | 0.109
148 | CATCGGAG | 0.204
149 | CGGATCTA | 0.391
150 | GGATCCCA | 0.102
151 | AGGTTCGC | 0.0812
152 | ACAAGGCT | -0.138
153 | TGGGATAA | -0.182
154 | CTTATCGA | -0.105
155 | CATAACCC | 0.051
156 | GTCGAATA | -0.181

Row | Sequence | PBM E-score
157 | CCAATATC | 0.137
158 | AATATAAC | 0.109
159 | TGACGGAA | 0.312
160 | GCGAGATA | 0.026
161 | ACCCGACA | 0.402
162 | AGCATCCA | -0.115
163 | CCGGAACC | 0.41
164 | TGGGTAAA | -0.0511
165 | CCGGAACA | 0.431
166 | GAACAGGA | -0.0169
167 | CGAGGATA | 0.0376
168 | GGGTCGAA | 0.0324
169 | CGCCGGAA | 0.392
170 | CCCGAAGG | 0.394
171 | ACGCTCGA | -0.198
172 | CAGCCAAA | -0.0614
173 | ATCTCTAA | 0.0304
174 | GGGATAGA | -0.0799
175 | GACCCTGC | 0.1
176 | CACATCCC | 0.187
177 | CCTTCCGC | 0.306
178 | CTGAGCTC | -0.172
179 | CGGGTACC | 0.312
180 | ACCATAGC | -0.123
181 | GCTGACGA | -0.346
182 | ATTCGGGA | 0.415

Row | Sequence | PBM E-score
183 | CTGAGGGA | -0.284
184 | GCAAAAAA | 0.137
185 | AGTCCGAG | 0.371
186 | CCGGATAG | 0.424
187 | AGCCGGAG | 0.379
188 | CCTGTATC | 0.011
189 | GTGTCGCA | -0.0287
190 | GTCGGAAC | 0.454
191 | CCGAGCAC | 0.413
192 | AGGGGAAT | 0.0637
193 | CTCCGAAA | 0.357
194 | CACGAGGG | -0.0631
195 | AGCCGGGC | 0.166
196 | CGGGTAGC | 0.37
197 | ATTTATGG | -0.152
198 | ATCCGATC | 0.428
199 | CGTTACTC | -0.0977
200 | TGCGAGAA | -0.132
201 | CATTTCCC | 0.18
202 | AGATCCGA | 0.477
203 | ATAGTCGC | -0.076
204 | CTCCGGTA | 0.254
205 | GCTTCCAA | -0.147
206 | CATACAGA | -0.0776
207 | GTGTGCAA | -0.127
208 | TCCGCCAA | 0.233

Row | Sequence | PBM E-score
209 | CCAAAGTA | 0.0417
210 | GCCCTGCC | 0.0895
211 | CCACGGCG | -0.0429
212 | ACCGAAAG | 0.231
213 | GCTTGAGA | -0.312
214 | CAACACAG | -0.278
215 | ACCTGCAC | -0.0938
216 | CTAACGTA | -0.201
217 | CCGGGAAC | 0.381
218 | ATCCGACC | 0.425
219 | GTCTAGTA | -0.11
220 | CTCGGGCA | 0.325
221 | CCTGGTCC | -0.116
222 | AAAGACAT | -0.14
223 | TATAGACA | -0.192
224 | GGCCGAAC | 0.313
225 | CCGAGGCG | 0.398
226 | CCGAACCC | 0.37
227 | TCGGGACA | 0.408
228 | AACTCGGT | 0.286
